Assay results: PubChem BioAssay (NCI)
About 83,000 compounds went through this panel and 20% of them were active in at least one assay; those are over-represented in the sample as a whole.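 Cells were grown in 96-well plates and exposed to the test compound at a single concentration for 48 hours; results are reported as percent growth, with values below 10 considered active.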 A number with no mark means an inactive call. The source made the active and inactive calls.

Key:
Experiment in all cases: NCI-60 one-dose screen, 48 h (100 = growth as untreated, 0 = no growth, -100 = all killed)
Conditions in all cases: 10 µM unless noted
NCI-H23 lung = tested on: NCI-H23 lung
NCI-H226 lung = tested on: NCI-H226 lung
NCI-H322M lung = tested on: NCI-H322M lung
HOP-62 NSCLC = tested on: HOP-62 NSCLC
NCI-H460 lung = tested on: NCI-H460 lung
HOP-92 NSCLC = tested on: HOP-92 NSCLC
NCI-H522 lung = tested on: NCI-H522 lung
A549/ATCC NSCLC = tested on: A549/ATCC NSCLC
786-0 renal = tested on: 786-0 renal
COLO 205 colon = tested on: COLO 205 colon

Row | SMILES | growth (NCI-H23 lung) | growth (NCI-H226 lung) | growth (NCI-H322M lung) | growth (HOP-62 NSCLC) | growth (NCI-H460 lung) | growth (HOP-92 NSCLC) | growth (NCI-H522 lung) | growth (A549/ATCC NSCLC) | growth (786-0 renal) | growth (COLO 205 colon)
1 | COc1ccc(-c2nnc(COc3ccc(NC(=O)Nc4ccc(Cl)c(C(F)(F)F)c4)cc3F)o2)cc1 | -20.2% (active) | 33.5% | 33% | 36.4% | -25.4% (active) | -13.4% (active) | -54.6% (active) | 11.1% | 24.7% | -7.23% (active)
2 | CN1CCN(c2ccc3cc(-c4nc5ccccc5[nH]4)c(=O)oc3c2)CC1 | 74.5% | 89% | 105% | 98% | 92.7% | 58.9% | 94.9% | 90.3% | 105% | 92.4%
3 | O=C(/C=C/CN1CCOCC1)Nc1cc2c(Nc3cccc(Cl)c3F)ncnc2cc1OCCOC(F)F | 85.4% | 80.1% | 4.9% (active) | 70.5% | 93% | 18.9% | 6.03% (active) | 52.7% | 53.4% | 95.1%
4 | O=S(=O)(NCCCNc1cc(-c2cn(-c3ccccc3)nc2-c2cccc(O)c2)ccn1)c1ccc(Br)cc1 | 25.2% | 22.2% | 20.7% | 15.8% | 5.69% (active) | -5.67% (active) | 25.6% | 17.4% | -9.38% (active) | -70.3% (active)
5 | COc1cc(CNC(=O)CCSc2nc3ccccc3c(=O)n2Cc2cc(OC)c(OC)c(OC)c2)cc(OC)c1OC | 51.6% | 70% | 60.1% | 29.3% | 13.7% | 44.6% | 10.2% | 35% | 56.1% | 25.8%
6 | COC1=CC(c2ccc[nH]2)=N/C1=C\c1[nH]c(C)c(C(=O)CCCCC(=O)Nc2ccccc2)c1C | 34.4% | 44.1% | 87.3% | 80.7% | -38.8% (active) | -71.4% (active) | -45.3% (active) | -21.4% (active) | 93.5% | 67.1%
7 | Cc1cccc2cc(/C=C/C(=O)/C=C/c3ccc(Cl)cc3)c(=O)[nH]c12 | 62.8% | 62.1% | 88.8% | 64.6% | 73.1% | 96.3% | 48.4% | 65.6% | 14.5% | 37.8%
8 | COc1ccc2c(c1)C=CC(C#N)N2C(=O)c1ccccc1 (stereo not given) | 26.4% | 61.6% | 53.9% | 34.6% | 5.09% (active) | 34% | 1.91% (active) | 21.2% | 23.4% | -43.7% (active)
9 | CCN1C(=O)N(CC)C2C1NN=c1s/c(=C3\C(=O)N(C4CCCC4)c4ccccc43)c(=O)n12 (stereo not given) | 20.1% | 99.8% | 53% | 8.41% (active) | -1.48% (active) | 28.1% | -5.34% (active) | 25.3% | 14.1% | -29.2% (active)
10 | O=C1CCCCC=C1C[N+](=O)[O-] | 91.5% | 86.3% | 105% | 107% | 102% | 90% | -12.3% (active) | 121% | 102% | 43%
11 | O=C(c1ccccc1)C(Cl)C(Cl)c1ccccc1 (stereo not given) | 86.7% | 7.49% (active) | 106% | 110% | 93.7% | 75.7% | -83.5% (active) | 92.7% | -17.8% (active) | -40.2% (active)
12 | COc1cc(Cn2c(SCC(=O)Nc3cc(OC)c(OC)c(OC)c3)nc3ccccc3c2=O)cc(OC)c1OC | 77.1% | 57.7% | 82.1% | 42.8% | 57.8% | 39.8% | 34% | 62.9% | 73.6% | 109%
13 | COc1cc(/C=C2\C=C(c3ccc(F)cc3)N(Cc3ccccc3)C2=O)cc(OC)c1OC | 62.6% | 56.7% | 61.4% | 108% | 66.4% | 35% | 90.6% | 56.4% | 66.6% | 82.7%
14 | COc1cc(NC(=O)CCl)ccc(=O)c1 | 53.7% | 122% | 86.4% | 113% | 77.4% | 79% | 17.2% | 84.5% | 106% | 82.6%
15 | Nc1c(C(=O)Nc2cccc(C(F)(F)F)c2)sc2nc3c(cc12)CCCCC3 | 3.46% (active) | 11.3% | -5.26% (active) | 3.07% (active) | 10.3% | 17.5% | 20% | -18.4% (active) | -62.8% (active) | 65.1%
16 | COc1ccc(-c2cn[nH]c2-c2cc(OC)c3c(c2)OCO3)cc1 | 18.3% | 47.7% | 15% | 22.1% | 8.74% (active) | 33.4% | -43.9% (active) | 19.8% | 26% | -44.2% (active)
17 | CCCCCCC[C@@H](O)CC(=O)N[C@H](CCCCN)C(=O)N[C@H](Cc1c[nH]c2ccccc12)C(=O)NC(CCCCN)C(=O)N[C@H](CC(C)C)C(=O)N[C@H](Cc1ccccc1)C(=O)N[C@H](CCCCN)C(=O)N[C@H](CCCCN)C(=O)N[C@H](CC(C)C)C(=O)N1CCCC1C(=O)N[C@H](CCCCN)C(=O)N[C@H](Cc1ccccc1)C(=O)N[C@H](CC(C)C)C(=O)N[C@H](Cc1c[nH]cn1)C(=O)N[C@H](CC(C)C)C(=O)N[C@H](C)C(=O)N[C@H](CCCCN)C(=O)N[C@H](CCCCN)C(=O)N[C@H](Cc1ccccc1)C(=O)O (stereo not given in full) | -41.6% (active) | -21.3% (active) | -71.9% (active) | -59% (active) | -25.4% (active) | -54.4% (active) | -48.8% (active) | -47.3% (active) | -34.4% (active) | -47.6% (active)
18 | CC(=O)Nc1ccc2c(c1)/C(=C\C=C/c1ccc([N+](C)(C)C)cc1)c1ccccc1-2 | 54.5% | 57.9% | 50.1% | 18.4% | 73.4% | 52% | 18.1% | 43.2% | 55.4% | 58.1%
19 | COc1ccc(NC(=O)c2cc3ccccc3nc2Nc2cc(OC)c(OC)c(OC)c2)cc1 | 59.6% | 54.5% | 90.2% | 84.1% | 50.3% | 54.7% | 57.2% | 50.4% | 58% | 76.7%
20 | CC(C)(C)c1cn2cccc(C(=O)N3CCN(CC(=O)Nc4ccc(Cl)cc4C(=O)c4ccccc4Cl)CC3)c2n1 | 60.6% | 71.6% | 94.6% | 84.7% | 49.8% | -30% (active) | 54.9% | 27.6% | 55.3% | 54.2%
21 | C=CCOc1ccc(/C(O)=C2\C(=O)C(=O)N(c3nccs3)C2c2ccccc2F)cc1 (stereo not given) | 119% | 102% | 80% | 92.3% | 94.4% | 106% | 100% | 95.4% | 95.5% | 104%
